Eight compounds from PubChem BioAssay (NCI) can be followed below.

Test systems include K-562 leukemia; MALME-3M melanoma; MDA-MB-231 breast; RXF 393 renal; SF-268 CNS; SF-295 CNS; SF-539 CNS; UACC-257 melanoma; M14 melanoma; HCT-15 colon; HT29 colon; SNB-75 CNS; SNB-19 CNS; U251 CNS; PC-3 prostate; SK-MEL-5 melanoma; UACC-62 melanoma; LOX IMVI melanoma; SK-MEL-28 melanoma; SK-MEL-2 melanoma.
Common to all, as to assay: NCI-60 one-dose screen, 48 h (100 = growth as untreated, 0 = no growth, -100 = all killed)
Holding throughout (details): 10 µM

Compounds without any hit were thinned out: in the full panel of roughly 83,000, 20% have a hit.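 Method: cells in 96-well plates; compound added at one concentration; 48 h incubation; percent growth measured; values under 10 scored active.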 A number with no mark means an inactive call. Calls of active or inactive are those of the source.

With `COc1cc(-c2cc(/C=C/C(=O)c3ccc(Cl)c(Cl)c3)[nH]n2)cc(OC)c1OC`, the growth with K-562 leukemia was 31.9%; in the test on MALME-3M melanoma, 87%; in the test on MDA-MB-231 breast it was 62.3%; in the test with RXF 393 renal, 67.3%; in the test with SF-268 CNS it was 104%; with SF-295 CNS, 141%. Also, the growth in the test with SF-539 CNS is 35%; in the test with UACC-257 melanoma, 89.7%; in the test on M14 melanoma, 89.8%; in the test with HCT-15 colon, 50.9%; with HT29 colon it was 58.3%; with SNB-75 CNS it was 75.4%. Also, the growth in the test with SNB-19 CNS is 68%; in the test with U251 CNS, 43.8%; with PC-3 prostate it was 55%; in the test on SK-MEL-5 melanoma, 84.1%; in the test with UACC-62 melanoma it was 81.6%; in the test on LOX IMVI melanoma it was 29.6%. The figures for the growth in the test on SK-MEL-28 melanoma and with SK-MEL-2 melanoma were 96.1% and 86.7%, respectively.
For `Nc1nc(N=Nc2ccc(O)cc2)cc(=O)[nH]1`, the growth is 106% in the test with K-562 leukemia; 96.4% in the test on MALME-3M melanoma; 98.7% in the test with MDA-MB-231 breast; 74.4% in the test with RXF 393 renal; 111% in the test on SF-268 CNS; 94.9% in the test with SF-295 CNS. The growth in the test on SF-539 CNS is 96.6%; in the test with UACC-257 melanoma, 112%; in the test on M14 melanoma, 101%; in the test on HCT-15 colon it was 101%; with HT29 colon, 123%; with SNB-75 CNS, 119%. Further, the growth was 99.5% in the test on SNB-19 CNS; 93.6% in the test on U251 CNS; 104% in the test with PC-3 prostate; 96.6% in the test with SK-MEL-5 melanoma; 101% in the test with UACC-62 melanoma; 93.7% with LOX IMVI melanoma. Moreover, the growth was 106% in the test with SK-MEL-28 melanoma and 144% in the test with SK-MEL-2 melanoma.
For `CCCC(F)C(=O)O` (stereo not given), the growth in the test on K-562 leukemia was 97.6%; with MALME-3M melanoma, 103%; with MDA-MB-231 breast it was 111%; in the test with RXF 393 renal, 117%; in the test on SF-268 CNS, 107%; in the test with SF-295 CNS, 83.5%. Besides, the growth is 102% in the test with SF-539 CNS; 92.2% in the test with UACC-257 melanoma; 97.5% in the test with M14 melanoma; 100% in the test on HCT-15 colon; 97.5% with HT29 colon; 99.2% with SNB-75 CNS. The growth is 102% in the test with SNB-19 CNS; 95.9% in the test on U251 CNS; 90.5% with PC-3 prostate; 105% with SK-MEL-5 melanoma; 100% with UACC-62 melanoma; 100% in the test with LOX IMVI melanoma. Moreover, the growth was 111% in the test with SK-MEL-28 melanoma and 107% with SK-MEL-2 melanoma.
Regarding `CC(C)N(CCNc1nc(C(Cl)(Cl)Cl)nc2cc(Cl)ccc12)C(C)C`, the growth in the test with K-562 leukemia was -53.9% (active); with MALME-3M melanoma, -28% (active); in the test with MDA-MB-231 breast it was -66.4% (active); with RXF 393 renal it was -19% (active); in the test with SF-268 CNS, 0.341% (active); in the test on SF-295 CNS it was -64.9% (active). The growth with SF-539 CNS is -33.7% (active); in the test on UACC-257 melanoma, -64.7% (active); in the test with M14 melanoma it was -68.7% (active); in the test on HCT-15 colon it was -38.4% (active); in the test on HT29 colon, -32.9% (active); in the test with SNB-75 CNS, 8.33% (active). Besides, the growth with SNB-19 CNS is 22.9%; in the test with U251 CNS, -61.5% (active); in the test with PC-3 prostate, -5.1% (active); in the test with SK-MEL-5 melanoma it was -97% (active); in the test on UACC-62 melanoma, -62.2% (active); in the test on LOX IMVI melanoma it was -80.2% (active). Also, the growth in the test with SK-MEL-28 melanoma is -80.9% (active); in the test with SK-MEL-2 melanoma it was -60% (active).
In the case of `CCCCOC(=O)Oc1ccc(C(=O)Oc2ccc(OCC)cc2)cc1`, the growth with K-562 leukemia was 109%; in the test with MALME-3M melanoma, 109%; in the test with MDA-MB-231 breast, 97.9%; in the test on RXF 393 renal it was 102%; in the test with SF-268 CNS, 95.5%; in the test on SF-295 CNS, 109%. The growth was 86.2% with SF-539 CNS; 99.5% in the test on UACC-257 melanoma; 96.7% in the test on M14 melanoma; 102% with HCT-15 colon; 108% in the test on HT29 colon; 111% in the test on SNB-75 CNS. The growth was 102% in the test with SNB-19 CNS; 88.9% in the test on U251 CNS; 93.2% with PC-3 prostate; 102% in the test with SK-MEL-5 melanoma; 104% with UACC-62 melanoma; 96.3% in the test on LOX IMVI melanoma. For the same compound, the growth in the test with SK-MEL-28 melanoma is 109%; with SK-MEL-2 melanoma it was 112%.
As to `CS(=O)(=O)Nc1ccc(Nc2c3ccccc3nc3cc(N)ccc23)cc1`, the growth is 22.7% with K-562 leukemia; -32.7% (active) with MALME-3M melanoma; 85.8% with MDA-MB-231 breast; 64.2% with RXF 393 renal; 13% with SF-268 CNS; -23.3% (active) with SF-295 CNS. Besides, the growth in the test on SF-539 CNS was 2.88% (active); in the test on UACC-257 melanoma, 0.44% (active); with M14 melanoma it was 7.54% (active); in the test with HCT-15 colon it was 73.6%; with HT29 colon it was 55.9%; with SNB-75 CNS it was 38.8%. Besides, the growth was 22.2% in the test with SNB-19 CNS; 3.29% (active) with U251 CNS; 51.3% in the test on PC-3 prostate; 5.37% (active) in the test on SK-MEL-5 melanoma; 40.2% in the test with UACC-62 melanoma; 23.4% in the test on LOX IMVI melanoma. Moreover, the growth with SK-MEL-28 melanoma was 42.3%; in the test on SK-MEL-2 melanoma, 25.1%.
With `COc1cc2cc3c(nc2cc1OC)CCN3Cc1ccc(NC(=O)Nc2cc(C(F)(F)F)cc(C(F)(F)F)c2)cc1`, the growth was 49.8% with K-562 leukemia; 92.1% in the test with MALME-3M melanoma; 57.4% with MDA-MB-231 breast; 82.5% in the test with RXF 393 renal; 78.6% in the test on SF-268 CNS; 69.6% in the test with SF-295 CNS. Moreover, the growth in the test with SF-539 CNS is 86.8%; in the test with UACC-257 melanoma, 89%; in the test with M14 melanoma, 77.4%; in the test with HCT-15 colon it was 76.1%; in the test on HT29 colon, 76.7%; in the test with SNB-75 CNS, 69.1%. The growth in the test on SNB-19 CNS is 71.9%; with U251 CNS, 64.1%; in the test with PC-3 prostate, 39.6%; in the test on SK-MEL-5 melanoma, 89.9%; in the test on UACC-62 melanoma, 80.7%; in the test on LOX IMVI melanoma, 75.4%. The growth was 98.5% with SK-MEL-28 melanoma and 80.2% with SK-MEL-2 melanoma.
`O=C(c1ccc(Cl)cc1Cl)N1CCOCC1`: the growth in the test with K-562 leukemia was 89.1%; in the test with MALME-3M melanoma, 112%; in the test with MDA-MB-231 breast, 98.5%; with RXF 393 renal, 116%; in the test on SF-268 CNS, 98.1%; with SF-295 CNS, 140%. Also, the growth was 96.9% in the test on SF-539 CNS; 96.6% in the test with UACC-257 melanoma; 103% in the test on M14 melanoma; 112% with HCT-15 colon; 105% in the test on HT29 colon; 81.8% in the test with SNB-75 CNS. Also, the growth in the test with SNB-19 CNS was 103%; with U251 CNS, 105%; in the test with PC-3 prostate, 96.4%; in the test on SK-MEL-5 melanoma, 96.3%; with UACC-62 melanoma, 101%; in the test with LOX IMVI melanoma, 96.8%. Further, the figures for the growth in the test with SK-MEL-28 melanoma and with SK-MEL-2 melanoma were 110% and 96.5%, respectively.
